# ST2 IL33 inh = inhibitors of human ST2 (IL1RL1) binding to IL-33, primary screen, biochemical, AlphaLISA. Interleukin-1 receptor-like 1 (Homo sapiens), Q01638. AlphaLISA ST2-Fc/biotin-IL-33 interaction, 1 h. inhibition, % for hits at 17 µM. 2.3% of 78,000 active. AID 1259354, 2018; in the data active = inhibition above about 30%
# Target sequence (Q01638 whole entry, looked up): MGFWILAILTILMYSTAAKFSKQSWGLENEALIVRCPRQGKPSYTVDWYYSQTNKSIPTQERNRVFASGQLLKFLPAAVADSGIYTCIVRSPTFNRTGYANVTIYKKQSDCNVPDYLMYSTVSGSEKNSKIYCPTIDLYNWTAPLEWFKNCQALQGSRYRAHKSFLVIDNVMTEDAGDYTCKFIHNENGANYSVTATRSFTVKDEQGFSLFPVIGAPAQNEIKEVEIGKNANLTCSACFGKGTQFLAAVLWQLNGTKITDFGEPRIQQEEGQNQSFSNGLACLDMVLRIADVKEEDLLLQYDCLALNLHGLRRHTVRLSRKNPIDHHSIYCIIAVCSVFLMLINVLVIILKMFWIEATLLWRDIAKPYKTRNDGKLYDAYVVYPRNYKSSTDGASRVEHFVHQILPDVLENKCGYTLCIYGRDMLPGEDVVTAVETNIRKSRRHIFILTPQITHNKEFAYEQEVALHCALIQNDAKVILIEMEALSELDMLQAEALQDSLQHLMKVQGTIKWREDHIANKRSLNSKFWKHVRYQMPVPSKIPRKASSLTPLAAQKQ
# Active calls of the source: *; i = inactive; ! = not confirmed by another sample. Shown is part of a subset that was picked to be rich in hits.
SMILES,ST2 IL33 inh
O=c1cc(-c2ccc(O)cc2)oc2c(C3OCC(O)C(O)C3O)c(O)c(C3OC(CO)C(O)C(O)C3O)c(O)c12 (configuration not stated),i
Cc1nc(CC(=O)N2CCc3c(cnc(C)c3CNC(=O)/C=C/c3cccs3)C2)cs1,30%*
CN(Cc1ccccc1)C(=O)C[C@@H]1O[C@H](CNC(=O)c2ccc(F)c(Cl)c2)[C@@H](O)[C@H]1O,i
O=C(O)Cc1ccccc1[N+](=O)[O-],i
CN1CCN(c2nc3c(c(=O)n(C)c(=O)n3C)n2Cc2ccc(Br)cc2)CC1,i
O=C(CSc1ncccn1)Nc1nc(-c2ccccc2)cs1,i
CC(=O)Nc1ccc(N=Cc2nc(-c3ccc(Cl)cc3)oc2O)cc1,33%*
Cc1cc(C(F)(F)F)nc(CCNC(=O)c2cn(Cc3ccccc3F)nn2)n1,i
CCCOC(=O)C1=C(C)NC2=C(C(=O)C(C(=O)OC)C(C)C2)C1c1ccc(C)cc1 (configuration not stated),i
COc1cc(Br)cc(/C=C2\Sc3ccccc3C2=O)c1O,60%*
CN1CCN(C(=O)CN2C(=O)S/C(=C\c3ccc(Cl)cc3)C2=O)CC1,i
Cc1cc(C(=O)O)c(NC(=O)c2ccccc2)s1,i
CN(CCc1ccccn1)[C@H]1[C@@H]2OC[C@@H](O2)[C@@H](NC(=O)Nc2ccccc2)[C@@H]1O,i
COc1cc(OC)c(C2SCCN2C(=O)c2ccc([N+](=O)[O-])cc2)cc1OC (configuration not stated),i
COc1ccccc1/C=C/C1=NC(=C\c2c(F)cccc2Cl)/C(=O)O1,i
O=C(O)c1cccc(NS(=O)(=O)c2cccc(C(=O)Nc3ccccc3)c2)c1,i
COc1ccccc1-c1nc2sc3c(c2c(=O)[nH]1)CCCC3,i
COc1cc2c(cc1OC)C(c1ccc(Cl)cc1)OC1=C2C(=O)c2ccccc21 (configuration not stated),47%*
COC(=O)c1ccccc1C(=O)N1CCCC(CCC(=O)Nc2ccc(F)cc2C)C1 (configuration not stated),i
CCN1CCN(Cc2ccc(-c3ccccc3)cc2)CC1,i
CC(C)CCOc1ncnc2c1sc1nc3c(cc12)COC(C)(C)C3,i
CN(Cc1ccco1)C(=O)CN1C(=O)/C(=C\c2ccc(C(F)(F)F)cc2)Sc2ccccc21,31%*
Cc1cccc(C)c1NC(=O)CSc1nnc(-c2ccccc2)c(-c2ccccc2)n1,i
CC(C)OCCCNC(=O)c1cc2cc3ccc(Cl)cc3nc2o1,i
Oc1c(C=NCc2ccc(F)cc2)[nH]c2ccc(Br)c(Cl)c12,39%*
SMILES,ST2 IL33 inh
CCOC(=O)c1nn(-c2ccc(Br)cc2)cc1O,i
Cc1cccc(CC(=O)N2CCN=C2SCc2ccccc2C)c1,i
CCOc1ccc(C2C(C(=O)Nc3ccccc3OC)=C(C)Nc3nnnn32)cc1OC (configuration not stated),i
COc1cc(/C=C2/C(=O)NC(=O)N(c3ccc(Br)c(C)c3)C2=O)cc(OC)c1OC,i
CCOCC(=O)Nc1c(C(=O)Nc2cccc(F)c2)oc2ccccc12,i
NC(=O)c1ccc(N2CCN(Cc3cccc(-n4cccn4)c3)CC2)nc1,i
CC1=C(n2nnc3ccccc32)C(c2ccccc2)C(C#N)=C(N)O1 (configuration not stated),i
O=[N+]([O-])c1ccccc1CN1CCN(c2ncccn2)CC1,31%*
COc1cc(OC)c(/C=C2/C(=O)Nc3ccccc32)c(OC)c1,i
CN1C[C@@H](NC(=O)C2CCCCC2)C[C@H]1c1nc(-c2ccccc2)no1,i
Cc1nn(CCC(=O)NCCc2ccc(S(N)(=O)=O)cc2)c(C)c1S(=O)(=O)N1CCCC1,i
O=C(c1ccccc1)N1CCN=C1SCc1ccc(Br)cc1,i
COc1cc(O)c2c(=O)c(OC)c(-c3cc(O)c(OC)c(OC)c3)oc2c1,94%*
OC1CCN(Cc2cccc(Cl)c2Cl)CC1,i
CC(=O)N1CCC(N2C[C@H](O)C[C@H]2c2nc(-c3ccc(C)c(F)c3)no2)CC1,i
CC[C@H]1CN(C(=O)c2ccc(C)cc2C)CC[C@@]1(C)O,31%*
Oc1oc(-c2ccc(Cl)cc2)nc1C=Nc1cc(Cl)ccc1Cl,i
CCSc1nc2ccc([N+](=O)[O-])cc2[nH]1,i
Cc1cc(C)cc(OCC(O)CN2CCCCC2)c1 (configuration not stated),i
Cn1nc(-c2ccc(Cl)cc2)c2cc(C(=O)NCc3cccnc3)sc21,i
OCCCc1nnc(SCc2ccccc2Cl)n1-c1ccccc1,i
COc1cc(NC(=O)c2ccc([N+](=O)[O-])cc2)c(OC)cc1NC(C)=O,i
OCc1ccc(CN2CC[C@H](c3nc4ccccc4[nH]3)C2)o1,i
CCCS(=O)c1ccccc1 (configuration not stated),i
CCOC(=O)c1c(NC(=O)C(c2ccccc2)c2ccccc2)sc(C(C)=O)c1C,i
SMILES,ST2 IL33 inh
O=S(=O)(N1CCCCCC1)N1CC[C@H]2CC[C@@H](C1)N2,i
Cc1cccc(N=C2NC(=O)/C(=C\c3ccco3)S2)c1,31%*
O=S(=O)(NCc1cccnc1)c1cccs1,i
NC(=O)CNC(=O)C1=C[C@@H](NC(=O)c2cccs2)[C@@H](O)[C@H](O)C1,i
Cn1nc(-c2cccs2)cc1C(=O)N1C[C@H]2CC=CC[C@H]2C1,i
OC1CCCN(CCCn2cnc(-c3ccccc3)c2-c2cc(F)cc(F)c2)C1 (configuration not stated),i
CN1CCN(C(=O)C2c3ccccc3C(=O)N3CCc4ccccc4C23)CC1 (configuration not stated),i
O=S(=O)(Nc1c(F)c(F)c(F)c(F)c1F)c1ccc(Cl)cc1,i
N#C/C(=C\Nc1ccc(S(N)(=O)=O)cc1)c1nc(-c2ccc(Cl)cc2)cs1,i
COc1ccc(C2C(C#N)=C(N)OC3=C2C(=O)CC(c2ccccc2)C3)cc1 (configuration not stated),i
Oc1ccc(-c2[nH]ncc2Oc2ccccc2)c(O)c1O,51%*
COc1ccc(/C=C(/NC(=O)c2ccco2)C(=O)Nc2ccc(OC)cc2)cc1,i
Cc1ccc(-c2nc3cnccn3c2NC2CCCCC2)o1,i
Cc1ccc2nc(-c3cc(N=Cc4cccc([N+](=O)[O-])c4O)ccc3O)[nH]c2c1,36%*
O=C1NC(=O)/C(=C\c2ccc(-c3ccc(Cl)c([N+](=O)[O-])c3)o2)S1,69%*
Cc1ccc(NC(=O)CC2Sc3ccccc3NC2=O)c([N+](=O)[O-])c1 (configuration not stated),i
CN1CCC2(CC1)CN(C(=O)c1cc(=O)c3ccccc3o1)CCN2C,i
Cn1c(C(=O)NCc2ccccc2Cl)cc2c(=O)n3ccccc3nc21,i
CC1(C)CC(=O)C2=C(C1)Nc1nc(SCc3ccccc3Cl)nn1C2c1cccnc1 (configuration not stated),31%*!
Cc1cc(Br)cc2c1N(C)C(=O)/C2=C1\SC(=Nc2ccc(F)cc2)NC1=O,33%*
Cc1ccc(-n2c(=O)n(C)c3c(C(N)=O)nc(-c4ccc(F)cc4F)nc32)cc1C,i
Cc1ccc(C(=O)Nc2ccccc2C(=O)O)cc1,i
CCN(CC)CCNC(=O)C1c2cc(OC)c(OC)cc2C(=O)N(C)C1c1ccc(OC)cc1 (configuration not stated),i
Cc1ccc(Nc2cc(C)nc(Nc3ccc(NC(=O)CCc4ccccc4)cc3)n2)cc1,i

# Source: PubChem (Paczesny and Yang Labs, IUPUI and University of Michigan)
